# HT1080 IDH1KD tx: HT-1080 IDH1 knockdown cell toxicity (counter line) | 360,000 tested, 2% active | Potency, µM (top dose mostly 46.1 µM), most hits filed as cytotoxic | HT-1080 IDH1 knockdown viability, ATP luminescence, 48 h | AID 686971
#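 IDH1KD HT-1080 cells, 750/well, RPMI + 5% FBS; compound pinned after 2 h settling; 48 h, 37 °C; CellTiter-Glo luminescence; % activity normalised to DMSO and no-cell wells; curves fitted, classed by r2 and efficacy.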
# IL1B secr inh: inhibitors of inflammasome signaling (IL-1 beta secretion); 360,000 tested, 4.7% active; THP-1 LPS/ATP IL-1B secretion, AlphaLISA, 16 h; stronger effect = lower value; activity change, % at 57.5 µM; AID 743279; in the data active means activity change below about -50%; inconclusive means mostly about -30% to -49%
#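 Secreted IL-1B measured by AlphaLISA bead assay after 16 h compound exposure of THP-1 cells; compounds (final up to 57.5 uM) added 1 h before LPS (250 ng/mL) and ATP (1.25 mM) stimulation; lower signal means less secretion.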
# DT40 TDP1 CPT: growth inhibition of DT40 Tdp1-/-;hTDP1 cells with camptothecin (screen for TDP1 inhibitors); chicken DT40 Tdp1-/-;hTDP1 cells + 20 nM CPT, ATP luminescence, 48 h; 420,000 tested, 12% active; AID 686979; Potency, µM (titrated, usually from 46.2 µM), actives largely listed as inhibitors; further: nearly all actives have a fitted effect of over 55% in size
#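 Chicken DT40 Tdp1-/- cells stably complemented with human TDP1 were seeded at 400 cells/well in medium containing 20 nM camptothecin, exposed to pin-transferred compounds, and grown at 37 °C for at least 48 hr. Viability was read as ATP luminescence.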
# HT1080-NT tox: kills 2HG-producing HT-1080-NT fibrosarcoma cells | HT-1080-NT fibrosarcoma viability, CellTiter-Glo ATP luminescence, 48 h | 360,000 tested, 1.6% active | AID 686970 | Potency, µM (series often up to 46.1 µM), most hits filed as cytotoxic;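 further: NT is the 2HG producing partner of a matched IDH1 knockdown line; nearly all actives have a fitted effect of over 55% in size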
#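 750 cells/well, RPMI + 5% FBS; 2 h settle, compound pin-transfer, 48 h at 37 degrees C. CellTiter-Glo 10 min RT, luminescence. Normalized to DMSO and media-only wells.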
# DT40 TDP1 no CPT: qHTS for Inhibitors of human tyrosyl-DNA phosphodiesterase 1 (TDP1): qHTS in cells in absence of CPT; DT40 Tdp1-/- hTDP1 cells, no CPT, ATP luminescence, 48 h; Potency, µM (highest dose often 46.2 µM), most hits filed as inhibitors; 420,000 tested, 15% active; further: nearly all actives have a fitted effect of over 55% in size
#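 Stably hTDP1-transfected Tdp1-null chicken DT40 cells were treated with library compounds minus camptothecin and grown for at least 48 hr at 37 °C, after which cellular ATP was quantified by luminescence.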
# ELG1 DNA repair: ELG1-dependent DNA repair inhibition. 330,000 tested, 2.3% active. Potency, µM (doses to about 46.1 µM), most hits filed as inhibitors. AID 504467. HEK293T ELG1-luciferase reporter, luminescence, 16 h; DNA damage induced by 5-fluorouridine; further: nearly all actives have a fitted effect of over 55% in size
#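 Reporter activity after DNA damage by 5-fluorouridine is monitored. Compound-treated cells incubate 16 hr at 37 °C, then ONE-Glo is added for 30 min before luminescence reading.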
# A number is an active result; . = inactive; ? = inconclusive; / = no result given; [ ] = remark or other dose. Rows were chosen to be rich in hits. Some 19% of all compounds tested hit in one or more screens of this group. Unless noted, the call rests on the fitted dose curve; in most records, active means well fitted curve in the direction sought with a large enough effect; inconclusive means small, poorly fitted or top-dose-only effect, or another doubt; inactive means no such curve, though single readings can be large; an effect the other way counts as inactive or inconclusive.
SMILES,HT1080 IDH1KD tx,IL1B secr inh,DT40 TDP1 CPT,HT1080-NT tox,DT40 TDP1 no CPT,ELG1 DNA repair
COc1ccc(N2CCN(C(=O)c3ccc4c(=O)n(Cc5ccc6c(c5)OCO6)c(=O)[nH]c4c3)CC2)cc1,.,.,.,.,.,.
COc1ccccc1N1CCN(C(=O)CN(C)S(=O)(=O)c2cc(C)ccc2OC)CC1,.,.,.,.,.,.
CNc1oc(-c2ccccc2)nc1S(=O)(=O)c1ccc(C)cc1,.,.,.,.,.,.
Cc1ccc2cc(CNC(C)c3cccc4ccccc34)c(N3CCC(O)CC3)nc2c1 (stereo unspecified),/,/,.[9.04 µM],/,.,/
CC(C)NC(=O)N1CC[C@@]2(CCCN(C(=O)c3cnccn3)C2)C1,/,/,.,/,.,/
Cc1ccc(Cn2ccsc2=NC(=O)COC(=O)C(C)C)cc1,?,.,15µM,.,8.2µM,.
COc1ccc(/C=N/N2CCN(c3ccc(Cl)cc3)CC2)cc1O,.,.,.,.,.,.
Cc1nc2nc(SCc3ccccc3)[nH]n2c(=O)c1CCC(C)C,.,.,.,.,.,.
O=C(CCNS(=O)(=O)/C=C/c1ccccc1)NCCc1c[nH]c2ccccc12,.,.,.,.,.,.
COC(=O)C1=C(C)N(Cc2ccc(C)cc2)C(=O)/C1=C\c1ccc(O)c(OC)c1,?,-60.4,.,?,.,.
CC(C)Nc1ccc(Nc2ccnc3cc4ccccc4cc23)cc1,5.17µM,-106.5,8.2µM,?,7.31µM,.
Cc1ccc(C(c2nnnn2CC2CCCO2)N2CCN(c3cccc(C)c3C)CC2)cc1 (stereo unspecified),.,.,?,.,23.1µM,?
CCc1nc(N2CCN(Cc3ccc4c(c3)OCO4)CC2)c2oc3ccccc3c2n1,?,.,26µM,?,26µM,.
COC(=O)c1ccn(Cc2ccccc2Cl)n1,.,.,.,.,.,?
CCOC(=O)c1ccccc1NC(=O)CCc1c(C)nc2ncnn2c1C,/,/,.,/,.,/
CCOc1cccc2cc(C(=O)NCc3ccc(F)cc3)c(=N)oc12,.,.,?,.,23µM,.
Cc1cc(S(=O)(=O)Nc2cc(C)c(O)c(C)c2)c(C)s1,?,.,2.6µM,?,2.9µM,.
CCCCN1C(=O)C(CC(=O)NC(c2ccccc2)c2ccccc2)CC(C(=O)N(C(C)C)C(C)C)=C1C (stereo unspecified),.,.,23µM,.,21µM,/
CSc1ccc(N=Nc2c(C)[nH]n(C)c2=O)cc1,.,/,.,.,?,.
COc1ccc(NC(=O)Nc2cc(C)ccc2F)cc1,.,?,.,.,.,?
Cc1ccc(-n2c(SCC(=O)N3CCOCC3)nnc2-c2ccncc2)cc1,.,.,.,.,.,.
Cc1ccc2[nH]c(=O)c(CN(CCCN3CCOCC3)C(=O)Nc3ccc(Cl)cc3)cc2c1,.,.,15µM,.,16µM,.
O=C(CSc1nnc(CNc2ccccc2)o1)N1CCc2ccccc21,.,.,.,.,.,.
O=C(CS(=O)(=O)c1ccccc1)Nc1nnc(C(F)(F)F)s1,.,.,.,.,.,.
Cc1cc(Nc2ccccc2)nc(N2CCOCC2)n1,.,.,.,.,.,.
SMILES,HT1080 IDH1KD tx,IL1B secr inh,DT40 TDP1 CPT,HT1080-NT tox,DT40 TDP1 no CPT,ELG1 DNA repair
COc1ccc(-n2c(CNc3ccc(C)cc3)nnc2SCc2ccccc2)cc1,.,.,?,.,16µM,?
COc1ccc(NC(=O)c2ccco2)cc1NC(=O)COc1ccc(Cl)cc1C,/,/,10µM,/,9.2µM,/
Cc1ccc(C(CCN)c2ccco2)cc1 (stereo unspecified),.,.,?,.,?,.
Cn1c(CNC(=O)c2ccc3c(c2)OCO3)nnc1SCC(=O)Nc1ccc(F)cc1,.,.,.,.,.,.
CCOC(=O)C1(Cc2cccc(F)c2)CCN(Cc2nc(CC)[nH]c2C)CC1,.,-55.0,?,?,23.1µM,?
COC(=O)C1CN(C(=O)COc2ccc(C)c(C)c2)c2ccccc2O1 (stereo unspecified),.,.,.,.,.,.
O=C1Nc2ccccc2C1Cc1ccccc1 (stereo unspecified),.,.,?,.,.,?
COc1cccc(OCc2cc(/C=N/Nc3ccc(C(=O)O)cc3)ccc2OC)c1,?,.,21µM,21µM,21µM,?
CN1/C(=C\C(=S)NC(=O)c2ccc([N+](=O)[O-])cc2)C(C)(C)c2ccccc21,.,.,16µM,.,23µM,.
Cc1csc(-c2coc3cc(O)cc(C)c3c2=O)n1,?,.,16µM,?,?,?
COc1cc(-c2nnc(NC(=O)CS(=O)(=O)c3ccc(C)cc3)o2)cc(OC)c1OC,.,.,.,.,.,.
CN(C)c1ccc(C=NCCC2(O)CCOC(C)(C)C2)cc1 (stereo unspecified),.,.,.,.,.,.
O=C(N[C@@H]1C/C=C\C[C@@H](CC(=O)N(CCO)Cc2ccccc2)C(=O)NCCOC1=O)OCC1c2ccccc2-c2ccccc21,.,.,16µM,.,9.2µM,.
O=C(CN1C(=O)C(=O)c2ccccc21)c1ccc(Cl)cc1,.,.,5.8µM,.,3.3µM,.
COc1ccccc1CN1CC2(CCN(C(=O)c3cccc(F)c3)CC2)C1,/,/,.,/,.,/
Cc1ccc(C)c(Cn2c(SCC(=O)NCc3ccccc3)nc3ccccc32)c1,/,/,?,/,18µM,/
COc1ccc(NC(=O)CN2C(=O)C(=O)c3ccccc32)c(OC)c1,/,/,4.11µM,/,6.51µM,/
Cc1ccc(CNC(=O)C2CCN(c3nn4cc(-c5ccc(F)cc5)nc4s3)CC2)cc1,/,/,.,/,.,/
CCN(CC)CCNC(=O)C1CCN(c2nn3cc(-c4ccc(F)cc4)nc3s2)CC1,/,/,5.17µM,/,3.26µM,/
CCOc1nc(Nc2ccc(OC)c(Cl)c2)nc(OCC)n1,.,.,18µM,.,?,?
Cn1c(=O)c2c(nc(NC3CCCCC3)n2CC(O)COc2ccccc2)n(C)c1=O (stereo unspecified),.,.,?,.,23µM,?
COc1ccc(C(C#N)=Cc2ccc(NC(C)=O)cc2)cc1,.,.,.,.,.,/

# Bioassay records as filed in PubChem BioAssay.
